# Experimental data reported in the supplement of paper PMC6411743.
# ± gives the standard deviation of the averaged measurements. Of roughly 6,500 targets only a part is listed; those with the largest changes were picked by preference.
# Key:
# Assay in all cases: NP40-soluble protein abundance relative to vehicle (solubility fold change) (ratio); higher = more soluble protein in presence of ATP
# [1] = biological target: T1, ALG5 (UniProt Q9Y673)
# T1 sequence (whole entry): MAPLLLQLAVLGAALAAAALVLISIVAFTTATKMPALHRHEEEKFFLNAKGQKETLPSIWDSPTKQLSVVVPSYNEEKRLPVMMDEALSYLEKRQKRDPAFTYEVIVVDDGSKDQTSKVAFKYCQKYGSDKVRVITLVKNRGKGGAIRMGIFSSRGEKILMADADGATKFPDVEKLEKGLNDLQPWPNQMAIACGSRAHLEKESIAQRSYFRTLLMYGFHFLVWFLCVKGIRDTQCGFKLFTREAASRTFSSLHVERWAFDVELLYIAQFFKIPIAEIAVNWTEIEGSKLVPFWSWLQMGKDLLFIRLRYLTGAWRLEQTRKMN
# In short: (§1)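 Jurkat crude lysate (Dounce-homogenised) was treated with eight concentrations from 0.1 to 10 mM for 10 min at room temperature, then 3 min at 37 °C. It was solubilised with 0.8% NP40 and benzonase (60 min, 4 °C) and ultracentrifuged, and the supernatant was TMT-labelled for LC-MS/MS. Intensities were vsn-normalised, and the value is the fold change against the NP40-processed vehicle per replicate, from three independent experiments.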
# [2] = biological target: T2, DDX52 (UniProt Q9Y2R4)
# T2 sequence (whole entry): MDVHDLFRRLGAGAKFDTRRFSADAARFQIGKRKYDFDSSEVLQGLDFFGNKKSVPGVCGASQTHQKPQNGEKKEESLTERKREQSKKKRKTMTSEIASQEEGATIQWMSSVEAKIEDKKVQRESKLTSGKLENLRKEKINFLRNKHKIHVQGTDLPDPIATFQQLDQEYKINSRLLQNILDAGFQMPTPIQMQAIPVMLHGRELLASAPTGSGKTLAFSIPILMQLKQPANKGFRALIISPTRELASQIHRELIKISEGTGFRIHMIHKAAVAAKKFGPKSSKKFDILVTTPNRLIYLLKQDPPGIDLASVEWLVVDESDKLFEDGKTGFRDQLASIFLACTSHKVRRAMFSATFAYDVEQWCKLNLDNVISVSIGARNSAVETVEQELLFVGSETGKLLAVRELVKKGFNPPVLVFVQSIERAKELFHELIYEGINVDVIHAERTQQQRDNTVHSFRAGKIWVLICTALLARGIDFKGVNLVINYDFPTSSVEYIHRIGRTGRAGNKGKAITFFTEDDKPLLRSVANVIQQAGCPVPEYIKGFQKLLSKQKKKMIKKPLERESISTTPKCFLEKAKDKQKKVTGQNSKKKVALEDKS
# In short: as §1
# [3] = biological target: T3, FHOD1 (UniProt Q9Y613)
# T3 sequence (whole entry): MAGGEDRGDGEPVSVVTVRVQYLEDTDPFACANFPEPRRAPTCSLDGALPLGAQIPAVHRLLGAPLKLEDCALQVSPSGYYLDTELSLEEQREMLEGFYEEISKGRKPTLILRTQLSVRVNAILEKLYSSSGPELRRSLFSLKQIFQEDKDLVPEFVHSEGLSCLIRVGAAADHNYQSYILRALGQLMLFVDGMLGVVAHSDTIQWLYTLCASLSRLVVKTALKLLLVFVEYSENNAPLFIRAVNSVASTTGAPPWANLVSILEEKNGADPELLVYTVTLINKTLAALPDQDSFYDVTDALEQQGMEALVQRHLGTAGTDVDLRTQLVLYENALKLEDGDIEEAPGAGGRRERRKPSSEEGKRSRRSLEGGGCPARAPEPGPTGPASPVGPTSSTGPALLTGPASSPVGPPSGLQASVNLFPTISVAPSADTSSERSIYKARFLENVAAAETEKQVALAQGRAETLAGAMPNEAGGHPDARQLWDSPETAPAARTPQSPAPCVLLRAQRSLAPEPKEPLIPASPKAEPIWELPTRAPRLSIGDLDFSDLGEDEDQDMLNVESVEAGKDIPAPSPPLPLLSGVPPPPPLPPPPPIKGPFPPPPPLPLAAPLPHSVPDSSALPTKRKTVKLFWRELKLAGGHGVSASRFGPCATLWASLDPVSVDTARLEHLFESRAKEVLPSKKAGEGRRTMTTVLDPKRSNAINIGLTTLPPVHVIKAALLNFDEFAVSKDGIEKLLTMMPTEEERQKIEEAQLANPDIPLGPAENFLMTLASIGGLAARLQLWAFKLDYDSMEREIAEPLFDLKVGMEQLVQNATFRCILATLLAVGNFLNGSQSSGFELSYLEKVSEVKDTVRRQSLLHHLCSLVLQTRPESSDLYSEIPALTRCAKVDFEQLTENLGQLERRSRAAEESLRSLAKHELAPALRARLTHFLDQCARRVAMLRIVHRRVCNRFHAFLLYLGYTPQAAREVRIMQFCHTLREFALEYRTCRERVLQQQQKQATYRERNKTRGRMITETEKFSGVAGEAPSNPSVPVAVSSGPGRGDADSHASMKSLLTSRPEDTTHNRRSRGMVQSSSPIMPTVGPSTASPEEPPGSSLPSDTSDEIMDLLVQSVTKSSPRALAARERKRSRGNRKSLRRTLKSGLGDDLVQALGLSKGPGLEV
# In short: as §1
# [4] = biological target: T4, UniProt Q9Y6I3|Q9Y6I3-3
# T4 sequence (whole entry): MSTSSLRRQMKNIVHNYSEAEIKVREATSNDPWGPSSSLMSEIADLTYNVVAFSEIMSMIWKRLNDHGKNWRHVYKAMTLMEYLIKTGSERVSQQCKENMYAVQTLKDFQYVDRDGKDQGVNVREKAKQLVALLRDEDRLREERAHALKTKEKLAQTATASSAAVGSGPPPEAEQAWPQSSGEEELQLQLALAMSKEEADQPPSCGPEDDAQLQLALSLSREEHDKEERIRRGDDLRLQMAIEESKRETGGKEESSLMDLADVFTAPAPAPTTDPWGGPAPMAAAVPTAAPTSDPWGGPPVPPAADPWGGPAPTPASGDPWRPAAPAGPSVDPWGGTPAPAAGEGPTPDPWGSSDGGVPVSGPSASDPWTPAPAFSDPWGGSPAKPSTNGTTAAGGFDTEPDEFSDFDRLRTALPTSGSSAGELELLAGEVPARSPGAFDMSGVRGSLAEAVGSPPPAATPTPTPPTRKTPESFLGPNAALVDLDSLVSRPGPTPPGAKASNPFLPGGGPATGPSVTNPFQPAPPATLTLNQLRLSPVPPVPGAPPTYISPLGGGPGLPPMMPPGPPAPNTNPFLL
# In short: as §1
# [5] = biological target: T5, UniProt Q9Y6M7-13|Q9Y6M7-6|Q9Y6M7-9|Q9Y6M7-5|A0A0A0MST8
# T5 sequence (whole entry): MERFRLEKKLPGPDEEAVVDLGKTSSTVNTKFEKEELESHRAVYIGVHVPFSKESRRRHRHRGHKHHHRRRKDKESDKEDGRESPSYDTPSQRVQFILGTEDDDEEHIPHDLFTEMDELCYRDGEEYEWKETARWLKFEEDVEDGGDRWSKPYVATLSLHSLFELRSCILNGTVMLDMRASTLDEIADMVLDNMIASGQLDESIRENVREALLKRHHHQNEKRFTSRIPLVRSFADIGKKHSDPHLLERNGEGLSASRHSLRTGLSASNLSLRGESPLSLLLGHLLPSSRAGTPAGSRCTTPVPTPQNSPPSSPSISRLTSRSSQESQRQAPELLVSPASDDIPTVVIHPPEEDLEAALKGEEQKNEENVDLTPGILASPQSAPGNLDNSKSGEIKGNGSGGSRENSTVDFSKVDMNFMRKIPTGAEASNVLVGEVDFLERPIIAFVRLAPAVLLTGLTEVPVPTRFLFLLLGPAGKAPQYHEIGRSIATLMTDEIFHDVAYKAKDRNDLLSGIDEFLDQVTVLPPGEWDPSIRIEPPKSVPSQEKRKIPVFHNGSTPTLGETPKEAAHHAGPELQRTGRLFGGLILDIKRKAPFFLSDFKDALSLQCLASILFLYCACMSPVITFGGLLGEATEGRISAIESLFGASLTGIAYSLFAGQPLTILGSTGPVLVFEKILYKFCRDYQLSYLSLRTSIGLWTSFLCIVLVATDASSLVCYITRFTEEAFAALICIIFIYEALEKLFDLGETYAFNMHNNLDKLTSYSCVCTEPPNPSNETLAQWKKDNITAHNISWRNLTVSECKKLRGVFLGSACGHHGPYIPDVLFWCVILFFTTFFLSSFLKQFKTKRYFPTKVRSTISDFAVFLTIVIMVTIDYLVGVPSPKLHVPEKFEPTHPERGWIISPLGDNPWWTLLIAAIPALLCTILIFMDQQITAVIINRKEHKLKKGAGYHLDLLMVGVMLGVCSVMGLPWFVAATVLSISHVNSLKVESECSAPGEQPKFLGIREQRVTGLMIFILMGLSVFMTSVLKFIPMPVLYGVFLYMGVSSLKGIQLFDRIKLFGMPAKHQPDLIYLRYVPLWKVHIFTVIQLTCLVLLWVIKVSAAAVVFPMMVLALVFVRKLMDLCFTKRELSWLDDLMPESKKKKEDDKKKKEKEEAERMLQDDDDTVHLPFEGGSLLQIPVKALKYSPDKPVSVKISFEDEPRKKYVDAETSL
# In short: as §1
smiles,measurement,setting,value
Nc1ncnc2c1ncn2[C@@H]1O[C@H](COP(=O)(O)OP(=O)(O)OP(=O)(O)O)[C@@H](O)[C@H]1O [adenosine triphosphate],NP40-soluble protein abundance,[1]; concentration: 1mM,1.03 ± 0.089
same,NP40-soluble protein abundance,[1]; concentration: 2mM,1.02 ± 0.074
same,NP40-soluble protein abundance,[1]; concentration: 4mM,1.03 ± 0.088
same,NP40-soluble protein abundance,[1]; concentration: 6mM,0.97 ± 0.13
same,NP40-soluble protein abundance,[1]; concentration: 8mM,1.03 ± 0.1
same,NP40-soluble protein abundance,[1]; concentration: 10mM,1.02 ± 0.058
same,NP40-soluble protein abundance,[2]; concentration: 1mM,1.11 ± 0.11
same,NP40-soluble protein abundance,[2]; concentration: 2mM,1.16 ± 0.17
same,NP40-soluble protein abundance,[2]; concentration: 4mM,1.31 ± 0.27
same,NP40-soluble protein abundance,[2]; concentration: 6mM,1.41 ± 0.23
same,NP40-soluble protein abundance,[2]; concentration: 8mM,1.51 ± 0.37
same,NP40-soluble protein abundance,[2]; concentration: 10mM,1.71 ± 0.49
same,NP40-soluble protein abundance,[3]; concentration: 1mM,0.963 ± 0.062
same,NP40-soluble protein abundance,[3]; concentration: 2mM,1.01 ± 0.085
same,NP40-soluble protein abundance,[3]; concentration: 4mM,1.02 ± 0.058
same,NP40-soluble protein abundance,[3]; concentration: 6mM,1.01 ± 0.078
same,NP40-soluble protein abundance,[3]; concentration: 8mM,0.952 ± 0.068
same,NP40-soluble protein abundance,[3]; concentration: 10mM,0.96 ± 0.055
same,NP40-soluble protein abundance,[4]; concentration: 1mM,0.932 ± 0.045
same,NP40-soluble protein abundance,[4]; concentration: 2mM,0.915 ± 0.018
same,NP40-soluble protein abundance,[4]; concentration: 4mM,0.915 ± 0.023
same,NP40-soluble protein abundance,[4]; concentration: 6mM,0.927 ± 0.037
same,NP40-soluble protein abundance,[4]; concentration: 8mM,0.907 ± 0.029
same,NP40-soluble protein abundance,[4]; concentration: 10mM,0.894 ± 0.014
same,NP40-soluble protein abundance,[5]; concentration: 1mM,1.05 ± 0.022
same,NP40-soluble protein abundance,[5]; concentration: 2mM,1.03 ± 0.026
same,NP40-soluble protein abundance,[5]; concentration: 4mM,1.05 ± 0.036
same,NP40-soluble protein abundance,[5]; concentration: 6mM,1.04 ± 0.032
same,NP40-soluble protein abundance,[5]; concentration: 8mM,1.06 ± 0.024
same,NP40-soluble protein abundance,[5]; concentration: 10mM,1.02 ± 0.034
